Bioassay records deposited in PubChem by National Center for Advancing Translational Sciences (NCATS).
An excerpt weighted towards active compounds, which were near 19% of everything screened.
HT1080 IDH1KD tx – qHTS for induction of synthetic lethality in tumor cells producing 2HG: qHTS for the HT-1080-IDH1KD cell line. HT-1080 IDH1 knockdown viability, ATP luminescence, 48 h. Potency, µM (series often up to 46.1 µM), usual class: cytotoxic. 360,000 tested, 2% active
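HT-1080-IDH1KD cells (IDH1 knocked down), 750/well in RPMI with 5% FBS, treated with compound 48 h at 37 degrees C. Viability by CellTiter-Glo luminescence, normalised to DMSO and no-cell wells; concentration-response curves classed.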
IL-1B inflam inh – qHTS for Inhibitors of Inflammasome Signaling: IL-1-beta AlphaLISA Primary Screen; THP-1 LPS/ATP IL-1B secretion, AlphaLISA, 16 h; stronger effect = lower value; activity change, % at 57.5 µM; 360,000 tested, 4.7% active; in the data active means activity change below about -50%; inconclusive means mostly about -30% to -49%
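Secreted IL-1B measured by AlphaLISA bead assay after 16 h compound exposure of THP-1 cells; compounds (final up to 57.5 uM) added 1 h before LPS (250 ng/mL) and ATP (1.25 mM) stimulation; lower signal means less secretion.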
HT1080-NT tox – qHTS for induction of synthetic lethality in tumor cells producing 2HG: qHTS for the HT-1080-NT fibrosarcoma cell line; HT-1080-NT fibrosarcoma viability, CellTiter-Glo ATP luminescence, 48 h; Potency, µM (top dose mostly 46.1 µM), hits mostly cytotoxic; 360,000 tested, 1.6% active; AID 686970, 2013;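 further: NT is the 2HG producing partner of a matched IDH1 knockdown line; nearly all actives have a fitted effect of over 55% in size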
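Fibrosarcoma NT cells, 750 per well in 5% FBS RPMI, were exposed to compound for 48 hours. Viability: CellTiter-Glo luminescence.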
ELG1 DNA repair – qHTS screen for small molecules that inhibit ELG1-dependent DNA repair in human embryonic kidney (HEK293T) cells expressing luciferase-tagged ELG1; HEK293T ELG1-luciferase reporter, luminescence, 16 h; DNA damage induced by 5-fluorouridine; 330,000 tested, 2.3% active; AID 504467, 2011; Potency, µM (highest dose often 46.1 µM), most hits filed as inhibitors; further: nearly all actives have a fitted effect of over 55% in size
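Quantitative HTS, concentration-response format. 2,000 cells/well co-treated with 5-fluorouridine and compound, 16 hr in 5% CO2 at 37 °C; ONE-Glo luminescence read after 30 min.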
DT40 TDP1 CPT – qHTS for Inhibitors of human tyrosyl-DNA phosphodiesterase 1 (TDP1): qHTS in cells in presence of CPT; chicken DT40 Tdp1-/-;hTDP1 cells + 20 nM CPT, ATP luminescence, 48 h; 420,000 tested, 12% active; Potency, µM (top dose mostly 46.2 µM), usual class: inhibitors; further: nearly all actives have a fitted effect of over 55% in size
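Chicken DT40 Tdp1-/- cells stably complemented with human TDP1 were seeded at 400 cells/well in medium containing 20 nM camptothecin, exposed to pin-transferred compounds, and grown at 37 °C for at least 48 hr. Viability was read as ATP luminescence.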
TDP1 cell noCPT – qHTS for Inhibitors of human tyrosyl-DNA phosphodiesterase 1 (TDP1): qHTS in cells in absence of CPT; DT40 Tdp1-/- hTDP1 cells, no CPT, ATP luminescence, 48 h; 420,000 tested, 15% active; Potency, µM (titrated, usually from 46.2 µM), usual class: inhibitors; further: nearly all actives have a fitted effect of over 55% in size
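A cellular qHTS used chicken DT40 cells lacking endogenous Tdp1 but carrying stably transfected human TDP1. Compounds were applied without camptothecin, and cell growth kinetics were judged by ATP-dependent luminescence after ≥48 hr.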
Numbers stand for hits; n = inactive; u = inconclusive; x = no result shown; [ ] = dose if it differs, or a comment. Unless noted, the call rests on the fitted dose curve; in most records, active means well fitted curve in the direction sought with a large enough effect; inconclusive means small, poorly fitted or top-dose-only effect, or another doubt; inactive means no such curve, though single readings can be large; an effect the other way counts as inactive or inconclusive.

SMILES	HT1080 IDH1KD tx	IL-1B inflam inh	HT1080-NT tox	ELG1 DNA repair	DT40 TDP1 CPT	TDP1 cell noCPT
COc1ccc(C)cc1S(=O)(=O)Nc1cccc(-c2ccc(N3CCCC3)nn2)c1	x	x	x	x	n	n
CCOC(=O)[C@@H]1[C@H]2COc3cc(OC)ccc3[C@H]2N2C(=O)N(c3cccc(Cl)c3)C(=O)[C@]12C	n	u	n	u	14.6µM	u
CCCC(=O)N(Cc1cc2cc(OC)ccc2[nH]c1=O)c1ccc(OC)cc1	n	n	n	x	u	u
COc1ccc(-c2noc(CCC(=O)N3CCN(c4cccc(F)c4)CC3)n2)cc1	n	n	n	u	u	u
Cc1ccccc1-c1nc(CNC(=O)NC2CCCCC2)c(C)o1	x	x	x	x	n	n
FC(F)(F)C1=Nc2cccc3cccc(c23)N1	n	n	n	n	4.11µM	4.61µM
COc1ccccc1NC(=O)C(Sc1ccccc1)c1ccccc1 (stereo not drawn)	n	n	n	n	20.6µM	u
CC(C)Cn1c(SCC#N)nc2ccccc2c1=O	n	n	n	n	n	u
CN1/C(=C\C=Nc2cc(S(=O)(=O)N3CCOCC3)ccc2N2CCOCC2)C(C)(C)c2ccccc21	n	n	n	n	u	21µM
COc1ccc(C(=O)COC(=O)c2cccc(NC(=O)c3ccc(OC)c(OC)c3)c2)cc1	x	x	x	x	18µM	10µM
CNC(=O)C1CCC(Cn2c(=O)c3sccc3n(CC(=O)Nc3ccc(C)c(C)c3)c2=O)CC1 (stereo not drawn)	x	x	x	x	9.2µM	9.2µM
COc1ccc(CN2C(=O)CCC2(C)c2nnnn2-c2c(C)cccc2C)cc1OC (stereo not drawn)	n	n	n	x	16µM	18µM
COc1ccc(N(CC(=O)Nc2ccc(F)c(F)c2)S(=O)(=O)c2c(C)n[nH]c2C)cc1	n	n	n	n	n	n
Cc1nccc(-c2cccc(NC(=O)Nc3ccc(Cl)cc3)c2)n1	n	n	n	n	n	u
CCN(CC)c1cc(C)c2cc(NC(=O)c3cccs3)ccc2n1	n	x	u	u	16µM	23µM
COc1ccc(C=CC(=O)c2ccc(OCc3ccccc3)c(OC)c2)cc1OC	u	n	n	x	26µM	18µM
CCOc1ccc(CCNC(=O)CCCc2nnc3n(CC(C)C)c(=O)c4sccc4n23)cc1	x	x	x	x	u	18µM
Cc1ccccc1CSc1nnc(-c2cnccn2)n1C	n	n	n	u	n	n
Cc1cc(/C=N\NC(=O)CC(=O)NC2CCCCC2)c(C)n1-c1ccc(Cl)cc1	u	n	n	n	u	u
O=C(CN1C(=O)c2cccnc2Oc2ccc(Cl)cc21)NC1CCCC1	n	n	n	u	n	15µM
CCOCCCn1c(SCC(=O)Nc2ccc(C)cc2)nc2ccccc2c1=O	x	x	x	x	16µM	15µM
O=C1CC(c2cccc([N+](=O)[O-])c2)c2c(ccc3ccccc23)N1 (stereo not drawn)	12µM	n	u	u	13µM	8.2µM
Cc1ccc(N2C(=O)CC(Sc3ccccc3C(=O)O)C2=O)cc1 (stereo not drawn)	n	n	n	n	7.3µM	15µM
Cc1ccccc1N1CCN(c2ncnc3scc(-c4cccs4)c23)CC1	n	n	n	n	13µM	9.2µM
Cc1[nH]c(-c2ccco2)nc1C(=O)O	n	n	n	n	n	n
SMILES	HT1080 IDH1KD tx	IL-1B inflam inh	HT1080-NT tox	ELG1 DNA repair	DT40 TDP1 CPT	TDP1 cell noCPT
O=C(Nc1ccon1)c1cc2c(s1)CCCCCC2	n	n	n[9.24 µM]	u	n	n
CCN(CC)CCNc1ccc(CO)c2oc3cc(Cl)ccc3c(=O)c12	n	n	u	x	23.1µM	10.3µM
COc1ccccc1CCNCc1cc2cccc(C)c2nc1-c1cccs1	x	x	x	x	n	n
COc1ccc(CNC(=O)C(c2ccco2)N(C(=O)c2snc(C(N)=O)c2N)c2ccccc2OC)cc1 (stereo not drawn)	n	u	n	n	n	u
CCN(CC)c1ccc(N=C2C(=O)Nc3ccccc32)cc1	20.6µM	-89.0	u	16.4µM	6.51µM	5.8µM
O=C1Nc2ccc(Br)cc2/C1=N\N=C\C1=C(N2CCOCC2)C(=C/c2ccccc2)/CC1	n	n	n	x	u	10µM
COCCCNC(=O)C[C@@H]1C[C@@]2(C(=O)OC)CC(C)(C)CC=C2N(CCc2ccc(OC)c(OC)c2)C1=O	n	n	n	x	n	n
CCOc1ccc(OCC(O)CNC2CCN(Cc3ccccc3)CC2)cc1 (stereo not drawn)	u	u	u	n	5.8µM	9.2µM
COc1ccc(C=O)cc1COc1ccc(F)cc1F	n	n	n	n	u	u
O=C(O)c1cc(Cl)n[nH]c1=O	n	n	n	x	n	n
COc1cc(C(=O)OC(COCCC(C)C)CN2CCOCC2)cc(OC)c1OC (stereo not drawn)	x	x	x	x	n	n
O=C(Nc1nnc([C@H]2C[C@H](O)[C@@H](CO)O2)s1)Nc1cccc(Cl)c1Cl	n	u	n	x	n	n
COCCCNC(=O)c1oc2c(c1C)-c1nn(Cc3ccc(Cl)cc3)cc1CC2	x	x	x	x	23µM	18µM
Cc1ccc(CC2(C)C(=O)Nc3c(Cl)cccc32)cc1 (stereo not drawn)	n	n	n	x	u	u
COc1ccc(CNC(=O)N[C@H](C(=O)O)C(C)C)cc1OC	n	n	n	n	n	n
COc1ccc(N2C(=O)C(CC(=O)Nc3ccc(F)cc3)N(CCC3=CCCCC3)C2=O)cc1 (stereo not drawn)	x	x	x	x	u	16µM
CSc1cccc(N2CC(C(=O)NCCC3=CCCCC3)CC2=O)c1 (stereo not drawn)	n	n	n	n	u	u
CNCc1ccccc1Sc1cccc(O)c1	n	u	n	n	n	u
CCc1cc2cc(C(=O)N3CCN(Cc4ccccc4)CC3)sc2s1	n	-84.7	n	x	u	u
Cc1c(C(=O)N(C)C2CCCCC2)sc2ncnc(N3CCN(c4ccccc4F)CC3)c12	n	n	n	u	18µM	18µM
